PubChem BioAssay AID602304 (NMMLSC, 2012)
Potency and affinity values are given separately. The source made the active and inactive calls. Entries that show only a call come without a potency. The rule behind the calls is not given here.

Assay: vacuolar alkalinization by V-ATPase blockade – S. cerevisiae, BCECF dye, powder set 1, dose response (AID 602304)
Settings: BCECF fluorescence; series mostly up to 100 µM

SMILES | outcome
O=C(c1ccc([N+](=O)[O-])o1)N1CCN(c2nccs2)CC1 | inactive
O=C(c1nc2ccccc2s1)N1CCN(c2nc3ccc(F)cc3s2)CC1 | inactive
O=C(c1cnccn1)N1CCN(c2nc3ccc(F)cc3s2)CC1 | inactive
CS(=O)(=O)c1cccc2sc(N3CCN(C(=O)c4ccc([N+](=O)[O-])o4)CC3)nc12 | inactive
O=C(c1cccs1)N1CCN(c2nc3ccc(F)cc3s2)CC1 | inactive
O=C(c1ccco1)N1CCN(c2nc3ccc(F)cc3s2)CC1 | inactive
Cc1cc(C(=O)N2CCN(c3nc4ccc(F)cc4s3)CC2)n(C)n1 | inactive
Cc1cc(C(=O)N2CCN(c3nc4ccc(F)cc4s3)CC2)on1 | inactive
O=C(C1CCCCC1)N1CCN(c2nc3ccc(F)cc3s2)CC1 | inactive
Cc1cc(C(=O)N2CCN(c3nc4ccc(F)cc4s3)CC2)nn1C | inactive
O=C(c1ccno1)N1CCN(c2nc3ccc(F)cc3s2)CC1 | inactive
Cc1cc(C(=O)N2CCN(c3nc4ccc(F)cc4s3)CC2)no1 | inactive
O=C(c1ccc(Cl)s1)N1CCN(c2nc3ccc(F)cc3s2)CC1 | inactive
CC(C)(C)C(=O)N1CCN(c2nc3ccc(F)cc3s2)CC1 | inactive
O=C(C1CC1)N1CCN(c2nc3ccc(F)cc3s2)CC1 | inactive
O=C(c1ccc([N+](=O)[O-])o1)N1CCN(c2ccccn2)CC1 | inactive
O=C(c1ccc(Br)s1)N1CCN(c2nc3ccc(F)cc3s2)CC1 | inactive
O=C(Nc1ccccc1N1CCOCC1)c1ccc([N+](=O)[O-])o1 | inactive
CS(=O)(=O)c1ccc2nc(N3CCN(C(=O)c4ccc([N+](=O)[O-])o4)CC3)sc2c1 | inactive
